Assay outcomes from PubChem BioAssay.
Shown are actives, neighbours in structure and some others; about 10% of the full set was active somewhere.
Pf growth 48h: Primary qHTS for delayed death inhibitors of the malarial parasite plastid, 48 hour incubation; P. falciparum luciferase growth in erythrocytes, 48 h; Potency, µM (top dose mostly 28.7 µM), inactives show at the top dose activity change, negative = inhibition, actives largely listed as inhibitors; 310,000 compounds, 5.9% hits; also: % is scaled to controls: 0 for no effect and ±100 for the full control effect
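Parasite viability was followed by luminescence of a genomically integrated firefly luciferase. Cultures held 0.1% parasitemia at 2% hematocrit (final), incubated under 5% CO2 at 37 C.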
SARS PLP yeast: qHTS of Yeast-based Assay for SARS-CoV PLP; 330,000 compounds, 0.19% hits; S. cerevisiae expressing SARS-CoV PLpro, growth rescue; Potency, µM (top dose mostly 32.9 µM), for inactives: top-dose activity, positive = growth rescue, hits mostly activators; calls by dose curve; also: 0% is about no effect; nearly all actives have a fitted effect of over 55% in size
NS1 function inh: qHTS Assay for Inhibitors of Influenza NS1 Protein Function | Potency, µM (highest dose often 46.1 µM), for inactives: at the highest dose activity, positive = more growth | 270,000 compounds, 0.4% hits; calls by dose curve; also: actives are rising curves; nearly all actives have a fitted effect of over 50% in size
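S. cerevisiae expressing influenza A NS1, grown in glucose, washed, then diluted 1:100 into pH 6.0 -URA galactose medium with 23 nl compound. Growth recovery read as OD600; NS1-free strain serves as control.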
Pf growth 96h: Primary qHTS for delayed death inhibitors of the malarial parasite plastid, 96 hour incubation; P. falciparum luciferase reporter growth, 96 h; Potency, µM (doses to about 28.7 µM), for the others: at the highest dose activity change, negative = inhibition, hits mostly inhibitors; 320,000 compounds, 6.9% hits; also: % is scaled to controls: 0 for no effect and ±100 for the full control effect
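96 h incubation, 37 C, 5% CO2, of luciferase-reporter P. falciparum-infected RBCs (2% hematocrit, 0.05% parasitemia final) with test compounds; endpoint luminescence.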
* = called active by the depositor; ? = inconclusive; . = no result given; [ ] = dose if it differs, or a comment. Unless noted, calls follow the shape of the dose curve; as a rule, active = well fitted inhibition curve with a large enough effect; inconclusive = small, poorly fitted or top-dose-only effect, or another doubt; inactive = no such curve, though single readings can be large or run the other way. Potency is read from the fitted curve at half-maximal effect.

SMILES	Pf growth 48h	SARS PLP yeast	NS1 function inh	Pf growth 96h
CCN1CCN(c2ncnc3c2oc2nc(C(C)C)c4c(c23)CCC4)CC1	16%	-1%	-2%	3.3µM*
CC(C)c1ccc(C2c3[nH]c4ccccc4c3C[C@H]3C(=O)N(c4ccccc4C(=O)N4CCC[C@@H]4C(=O)O)C(=O)N23)cc1 (stereo partly specified)	9.3µM*	4%	11%	8.3µM*
O=C(Nc1ccccc1O)c1cc(S(=O)(=O)N2CCOCC2)c(Cl)cc1Cl	7.4µM*	-3%	-8%	147%
O=c1c2ccccc2nc(/C=C/c2cc(Br)ccc2O)n1CCCO	1.3µM*	-1%	4%	?
CCCCn1nc(C(=O)N[C@@H](CCSC)c2nc3ccccc3[nH]2)c2ccccc2c1=O	?	.	-1%	12µM*
CCOCCc1nnc(NC(=O)CS(=O)(=O)c2ccc(C)cc2)s1	0%	6%	10%	0.23µM*
N#CC1(NC(=O)CSc2n[nH]c(-c3ccccc3)n2)CCCCC1	-18%	0%	.	-5%
COc1cc2ccccc2cc1C(=O)Nc1ccc(C)cc1	?	-10%	-81%	-17%
Cc1ccc(S(=O)(=O)N(C)C)cc1NC(=O)CN1C(=O)NC2(CCCCCCC2)C1=O	-9%	4%	4%	?
COc1ccc(C(=O)CSc2nc3c(c(=O)n(C)c(=O)n3C)n2C)cc1	7%	0%	?	-29%
Cc1cccc(NS(=O)(=O)c2ccc(C)c(C(=O)NCC(c3ccco3)N3CCCCC3)c2)c1 (stereo unspecified)	13µM*	-2%	.	?
COc1ccc(C)cc1S(=O)(=O)N1CCC(C(=O)NC2CCCC2)CC1	2%	-6%	10%	49%
CC(OC(=O)c1cccc(-n2cnnn2)c1)C(=O)Nc1ccc(F)cc1 (stereo unspecified)	57%	1%	10%	14%
O=C(NCCN1CCOCC1)c1cc(-c2ccc(F)cc2)on1	29%	7%	-5%	0.29µM*
CCN1C(=O)c2ccccc2Sc2ccc(C(=O)NCCCN(CC(C)C)CC(C)C)cc21	10µM*	1%	5%	27%
CCOC(=O)C1CCCCN1Cc1cccc(C(F)(F)F)c1 (stereo unspecified)	.	9%	-13%	-23%
Cc1nn(C)c2ncc(C(N)=O)c(Oc3cccnc3)c12	-8%	1%	0%	2%
CCCCCN(C(=O)CCC(=O)OCc1ccc(C(C)C)cc1)c1c(N)n(CCCC)c(=O)[nH]c1=O	36%	0%	.	10µM*
CCc1cccc(OCC(=O)Nc2cc(S(=O)(=O)N3CCOCC3)ccc2N2CCCC2)c1	?	-1%	3%	8.3µM*
Cc1ccc(C(=O)NC(C)c2ccc(-n3ccnc3)cc2)o1 (stereo unspecified)	0%	2%	.	-3%
Cc1occc1C(=O)N(Cc1nc(-c2ccccc2)no1)C(C)C	-26%	1%	-4%	11%
COc1ccc(S(=O)(=O)Nc2ccccc2C(=O)N2CCOCC2)cc1Br	4%	-3%	-6%	-6%
O=S(=O)(NCC(c1cccnc1)N1CCN(c2ccccc2)CC1)c1cc(F)ccc1F (stereo unspecified)	10µM*	-11%	-56%	2%
COc1ccccc1C1CC(c2cccs2)=Nc2ccccc2S1 (stereo unspecified)	.	-4%	-15%	10µM*
COc1ccc(N2CCN(C(=O)COc3ccc(S(=O)(=O)N4CCOCC4)cc3C)CC2)cc1	-15%	-5%	-4%	?
SMILES	Pf growth 48h	SARS PLP yeast	NS1 function inh	Pf growth 96h
Cc1cccc2cc(C#N)c(NCCNC(=S)NCCCN3CCOCC3)nc12	10µM*	-1%	22%	-17%
Cc1ccc(-c2noc(CSc3nnc(Cc4cccs4)n3-c3ccccc3)n2)cc1	-11%	-13%	1%	4.7µM*
O=C(c1cc(Br)ccc1Cl)N1CCN(c2ncccn2)CC1	1%	0%	-6%	3%
CN1C(=O)C(C)(C)c2cc(S(=O)(=O)NCc3ccc(C(=O)NCc4ccco4)cc3)ccc21	13%	2%	-1%	?
CCc1cccc2c(C#N)cn(CC(=O)NCc3ccco3)c12	10µM*	1%	11%	.
CCOc1ccc(C(=O)NC(=S)NCc2cccnc2)cc1	30%	-1%	-6%	10µM*
Cn1c(C(=O)N2CCN(C(=O)c3ccco3)CC2)cc2c(=O)n3ccccc3nc21	19%	6%	1%	4.7µM*
N=C(N)[C@H](N=Nc1ccccc1)C(N)=O	.	.	-3%	.
NC(=O)CN1CCN(Cc2ccc3c(c2)OCO3)CC1	7%	-5%	7%	12µM*
CC(=O)c1ccc(OCc2cc(C(=O)N(C)C3CCOC3)no2)cc1 (stereo unspecified)	5%	0%	2%	12µM*
c1ccc2c(c1)C(=Nc1ccc(N=C3c4ccccc4-c4ccccc43)cc1)c1ccccc1-2	.	.	5%	.
C[C@@H]1CN([C@@H](C)CO)C(=O)Cc2cc(NS(=O)(=O)c3cn(C)cn3)ccc2O[C@@H]1CN(C)C(=O)Nc1ccccc1	.	1%	.	.
Nc1ncnc2c1ncn2[C@@H]1O[C@H](CNC(=O)[C@@H]2C[C@H](F)CN2)[C@@H](O)[C@H]1O	.	-5%	.	.
Cc1cc(N2CCN(C)CC2)ccc1NC(=O)c1ccc(-c2ccc(Cl)cc2)o1	?	2%	.	4.1µM*
c1cncc(CNc2nc(-c3cccnc3)nc3ccccc23)c1	?	1%	-3%	?
COc1ccccc1-c1nnc(SCC(=O)c2ccc(C3CCCCC3)cc2)n1Cc1ccco1	?	-9%	27%	.
O=C(Nc1cccc2ccccc12)c1ccc(Br)o1	16%	-4%	-11%	15µM*
Cc1cccc(S(=O)(=O)c2c(N)n(/N=C/c3ccco3)c3nc4ccccc4nc23)c1	8.3µM*	7%	?	-19%[5.75 µM]
COc1ccc(-n2c(=O)c(CCC(=O)N(C)Cc3ccccc3C)nc3ccccc32)cc1	10µM*	0%	.	8.3µM*
CN(C)S(=O)(=O)c1ccc(C(=O)N2CCCC2c2nc3ccccc3s2)cc1 (stereo unspecified)	?	-17%	-10%	?
Cc1ccccc1-c1cc(C(=O)NCc2cccs2)nn1CC1CC(c2cccc([N+](=O)[O-])c2)=NO1 (stereo unspecified)	3.3µM*	-3%	.	2.1µM*
COc1cccc(Nc2nc(N)c([N+](=O)[O-])c(N3CCOCC3)n2)c1	?	-1%	-5%	15µM*
COc1cc(OC)cc(C(=O)Nc2nc(CC(=O)NCc3ccccc3OC)cs2)c1	?	-3%	.	?
C/C(=N\Nc1cc(C)nc(-c2ccccc2)n1)c1cccc([N+](=O)[O-])c1	12µM*	-1%	6%	0.41µM*
Cn1nc(C(C)(C)C)cc1C(=O)NNC(=O)c1ccccc1Cl	40%	0%	1%	3%
C=CCn1c(N2CCN(c3ccc(OC)cc3)CC2)nc2c1c(=O)[nH]c(=O)n2C	-16%	-1%	0%	51%
O=C(O)[C@@H]1CCCN1Cc1cc2ccccc2c2ccccc12	.	.	3%	.
CC(=O)N1c2ccc(Cl)cc2C2C=CCC2C1c1cccc2ccccc12 (stereo unspecified)	13µM*	-68%	12%	9%
